Experimental findings from PubChem BioAssay (NCI) are described below.

The panel holds about 83,000 compounds, 20% with a hit somewhere; the sample as a whole holds those more often.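 The test compound was applied at a single concentration to cells in 96-well plates for 48 hours, and percent growth was recorded.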 Calls of active or inactive are those of the source. The calls were made as follows: active = growth percent below 10; inactive = the rest.

The experiment concerns HL-60(TB) leukemia. Kind of experiment: NCI-60 one-dose screen, 48 h (100 = growth as untreated, 0 = no growth, -100 = all killed). The settings on record: 10 µM unless noted.
Take `Cc1cccc2c1NC(=O)C2(c1ccc(O)cc1)c1ccc(O)cc1`: the growth is 83% (inactive). As to `COc1ccc(CN2c3ccccc3Sc3ccccc32)cc1O`, the growth is 21.1% (inactive).

Consider `O=C(NNc1nccc(Nc2ccc(S(=O)(=O)Nc3ccncc3)cc2)n1)c1ccccc1`, for which the growth is 119% (inactive). Next, `CCN(CC)CC(C)(C)C(=O)/C=C/c1ccc(Cl)c(Cl)c1`: -10.2% (active); `O=C(NCc1cccc(C(F)(F)F)c1)[C@H](CCC(=O)N1CCN(C2CCCCC2)CC1)N1C(=O)[C@@H](N2C(=O)OC[C@@H]2c2ccccc2)[C@H]1/C(Cl)=C/c1ccccc1`: 5.62% (active); `COC(=O)CCCCCCN=Cc1c(O)c(O)c(C(C)C)c2cc(C)c(-c3c(C)cc4c(C(C)C)c(O)c(O)c(C=NCCCCCCC(=O)OC)c4c3O)c(O)c12`: 16.6% (inactive).

Take `CCCCCCCCCCCCCCCCOP(=O)([O-])OCC[N+](C)(C)C`: the growth was -29.6% (active). On to `COc1ccc(-c2nc3ccc4[nH]ncc4c3c3c2CCCC3)cc1B(O)O`, for which the growth is 64.6% (inactive). In the case of `CC[C@@]1(O)C(=O)OCc2c1cc1n(c2=O)Cc2c-1nc1ccccc1c2/C=N/OC(C)(C)C`, the growth was -29% (active). Take `O=C(O)CC1Sc2ccccc2NC1=O` (stereo not drawn): the growth is 115% (inactive). Next, `Cc1oc2nc[nH]c(=O)c2c1C(=O)/C=C/c1ccc(Cl)cc1`: -47.8% (active); `COc1ccc(/C(C)=C(\c2ccc(Cl)cc2)c2ccc(OCCN3CCCCC3)cc2)cc1F`: -14% (active); `C=C1CCC2C3(C)COC(c4ccc(N(C)C)cc4)OC3CCC2(C)C1C/C=C1/C(=O)OCC1O` (stereo not drawn): 15.3% (inactive).
